Bioassay records: PubChem BioAssay, National Center for Advancing Translational Sciences (NCATS)
Sm TGR block – inhibitors of Schistosoma mansoni thioredoxin glutathione reductase; Q962Y6; purified TGR, DTNB reduction, TNB absorbance 405 nm; Potency, µM (top dose mostly 114 µM), for the others: at the top dose activity change, negative = inhibition, usual class: inhibitors; actives 3% (n = 360,000); AID 485364; also: potency is read from the fitted curve at half-maximal effect; nearly all actives have a fitted effect of over 60% in size
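Kinetic colorimetric format: TGR-catalysed, NADPH-driven DTNB reduction monitored via TNB absorbance. Enzyme dispensed at 20 nM; compound exposure 15 min at room temperature before reaction start.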
FBPA Giardia inh – Giardia lamblia aldolase inhibition. AID 2451. purified Giardia FBPA. A8B2U2. actives 0.71% (n = 290,000). Potency, µM (doses to about 59.6 µM), for the others: at the highest dose activity, negative = inhibition, most hits filed as inhibitors; also: potency is read from the fitted curve at half-maximal effect; nearly all actives have a fitted effect of over 55% in size
Target sequence (A8B2U2 whole entry, looked up): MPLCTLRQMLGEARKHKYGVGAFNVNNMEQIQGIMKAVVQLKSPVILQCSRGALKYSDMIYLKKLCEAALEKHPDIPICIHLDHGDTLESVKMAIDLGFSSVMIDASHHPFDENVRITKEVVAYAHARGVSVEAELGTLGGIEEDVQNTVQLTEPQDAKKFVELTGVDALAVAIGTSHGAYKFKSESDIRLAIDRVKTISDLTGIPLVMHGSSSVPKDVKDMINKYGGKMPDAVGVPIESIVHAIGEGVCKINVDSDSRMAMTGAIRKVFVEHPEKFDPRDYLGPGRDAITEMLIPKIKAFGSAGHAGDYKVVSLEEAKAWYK
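Giardia FBPA (40 nM reagent) was preincubated 10 min at RT with compound (up to 57.5 uM final), then substrate plus GAPDH/TPI/NAD/arsenate coupling system with diaphorase/resazurin was added; resorufin fluorescence (525/598 nm) was read after 20 min.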
Tb PYK inh – inhibitors of Trypanosoma brucei pyruvate kinase; Potency, µM (doses to about 76.8 µM), inactives show at the top dose activity, negative = inhibition, most hits filed as inhibitors; actives 0.12% (n = 410,000); Q57TT1; TbPYK enzyme, Kinase-Glo Plus ATP luminescence, 45 min; also: potency is read from the fitted curve at half-maximal effect; nearly all actives have a fitted effect of over 50% in size
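T. brucei PYK with substrate was exposed to pin-transferred compounds across a concentration series, then started with 130 uM ADP (final). After 45 min at room temperature, Kinase-Glo Plus luminescence was read, normalized and curve-fitted.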
FMDV antiviral – antivirals against foot and mouth disease virus; FMDV antiviral cell-based qHTS; Potency, µM (titrated, usually from 57.9 µM), for inactives: at the top dose activity change, negative = inhibition, hits mostly inhibitors; actives 1.2% (n = 410,000); calls by dose curve; tested in HEK293T cells; also: read-out not given here; potency is read from the fitted curve at half-maximal effect; nearly all actives have a fitted effect of over 45% in size
HCMV antiviral – blocks human cytomegalovirus replication; actives 4.5% (n = 410,000); activity change, negative = inhibition, % at 57.5 µM; HFF cells, HCMV-luciferase reporter, 72 h; hits give low values; AID 1259415; in the data active = activity change below about -60%; inconclusive = no clear call, values can overlap the other calls; inactive = above about -39%
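Compounds were evaluated in HFFs infected with an HCMV luciferase reporter virus (MOI 1 PFU/cell). Luciferase in lysates collected 72 h post infection served as the replication measure.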
RE007 growth inh – less growth of the S. pombe RE007 Vpr strain; S. pombe RE007 Vpr strain, BacTiter-Glo ATP luminescence, 24 h; Potency, µM (titrated, usually from 92.2 µM), for the others: at the top dose activity change, negative = less growth, usual class: inhibitors; actives 0.21% (n = 360,000); AID 651644; active = well fitted falling curve with a large enough effect; inconclusive = small, poorly fitted or top-dose-only effect; inactive = no such curve, though single readings can be large or run the other way; also: potency is read from the fitted curve at half-maximal effect; nearly all actives have a fitted effect of over 50% in size
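Fission yeast RE007 carrying one integrated HIV-1 vpr copy, seeded at OD 0.01 in PMG+AL medium with 23 nL pinned compound. Grown 24 h at 30 degrees; viability read by BacTiter-Glo luminescence after 5 min.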
An asterisk follows results filed as active; ? = inconclusive; nt = no result shown; [ ] = dose if it differs, or a comment. This is a sample that favours compounds with a hit; in the whole collection about 7.7% have one here. Unless noted, calls follow the shape of the dose curve; as a rule, active = well fitted curve in the direction sought with a large enough effect; inconclusive = small, poorly fitted or top-dose-only effect, or another doubt; inactive = no such curve, though single readings can be large; an effect the other way counts as inactive or inconclusive. % is scaled to controls: 0 for no effect and ±100 for the full control effect.

SMILES | Sm TGR block | FBPA Giardia inh | Tb PYK inh | FMDV antiviral | HCMV antiviral | RE007 growth inh
COc1cccc(N2CCN(C(=O)C3CCCN(S(=O)(=O)c4ccc(Br)s4)C3)CC2)c1 (configuration not stated) | -2.4% | nt | -9.3% | 17.8µM* | -24.4 | nt
c1ccc(-c2nc3nonc3nc2-c2ccccc2)cc1 | ? | ? | 1.8% | ? | -78.0* | ?
COc1ccc(C2CC(=O)c3cnc(N4CCN(Cc5ccccc5)CC4)nc3C2)cc1 (configuration not stated) | -20.2% | -4.6% | -18.5% | 22.4µM* | -13.6 | 10.7%
COc1ccc(OC2C=CC(C#Cc3ccc(F)cc3F)OC2CO)cc1 (configuration not stated) | nt | -1.8%[12.9 µM] | nt | nt | nt | nt
CC(C)CCC(C)N=Cc1c(O)n(Cc2ccccc2)c(=O)c2ccccc12 (configuration not stated) | -3.5% | -9.1% | -5.6% | -4.6% | 6.9 | 14.3%
Cc1ccc(-n2c(-c3cccs3)nc3nc4ccccc4nc32)cc1 | 4.7% | 4.0% | nt | nt | -63.0* | nt
CCN1CCc2c(sc(NC(=O)c3ccc(S(=O)(=O)N(C)C4CCCCC4)cc3)c2C(N)=O)C1 | -3.0% | nt | -1.2% | -22.2% | ? | nt
Cc1ccccc1C(=O)NNc1ncnc2c1cnn2-c1cccc(Cl)c1 | -0.1% | nt | -4.7% | -15.1% | -34.4 | nt
CCOC(=O)c1cnc2ccc(OCC)cc2c1NCCc1ccc(OC)c(OC)c1 | 11.0% | nt | 7.1% | 28.2µM* | -8.9 | nt
O=C(Nc1ccc2nc3n(c(=O)c2c1)CCCCC3)c1ccccc1[N+](=O)[O-] | -8.8% | nt | -7.7% | 7.9% | -31.8 | -20.7%
Nc1nc(N)nc(-c2cc(O)ccc2O)n1 | -29.0% | nt | -14.2% | 37.7% | ? | 5.2%
CCOc1ccc(CCNC(=O)c2oc(=O)c3ccccc3c2-c2ccc(C)cc2)cc1OCC | 2.2% | nt | 2.7% | -18.1% | 9.2 | nt
CC[n+]1c(-c2ccc(C)cc2)csc1Nc1c(C)n(C)n(-c2ccccc2)c1=O | -0.9% | 10.1% | -0.9% | 31.6µM* | -87.5* | 1.1%
COc1ccc(NC(=O)CS(=O)(=O)Cc2nc(-c3ccc(C)cc3)oc2C)cc1 | -33.5% | -14.6% | 0.3% | -11.0% | -29.4 | 8.0%
CN(C)S(=O)(=O)N(CC(=O)NCCSCc1ccccc1Cl)c1ccccc1 | 10.0% | nt | -1.3% | -6.3% | -12.7 | nt
CC1CCN(C(=O)c2scc3c2OCCO3)CC1 | -27.2% | -0.7% | 2.4% | 2.2% | -63.2* | -14.7%
COc1ccc(-c2nc(C)c(CCNC(=O)C(=O)Nc3ccccc3F)s2)cc1 | 1.0% | nt | -9.4% | -29.4% | 9.1 | nt
CC1CCN(C(=O)COc2ccc(Nc3ccccc3)cc2)CC1 | -20.3% | -6.5% | -3.3% | -12.3% | -73.8* | -15.3%
O=C(Nc1ccc(C(=O)N2CCCCC2)cc1)C1=CSCCO1 | -11.5% | nt | -24.0% | 63.7% | -19.7 | -17.6%
Cc1c(C(=O)N2CCN(Cc3ccc4c(c3)OCO4)CC2)sc2ncnc(N3CCN(c4ccccc4F)CC3)c12 | -5.3% | nt | 10.7% | 28.2µM* | -76.4* | -17.3%
CCCCCC1Nc2cc(C(F)(F)F)c(S(N)(=O)=O)cc2S(=O)(=O)N1 (configuration not stated) | nt | nt | 4.2% | nt | nt | nt
CCOC(=O)c1sc(N2C(=O)C(O)=C(C(=O)c3ccco3)C2c2ccc(C)o2)nc1C (configuration not stated) | 7.94µM* | -30.0% | 0.0% | 9.9% | -22.0 | -12.0%
O=C1/C(=C/c2ccccc2Cl)SC(=S)N1CCCC(=O)N(CCO)c1ccccc1 | 11.6% | 4.0% | -6.5% | ? | -90.8* | -5.8%
Cn1c(N2CCN(C(=O)C34CC5CC(CC(C5)C3)C4)CC2)nc2ccccc21 | 1.1% | 3.0% | nt | nt | nt | nt
Cn1c(=NC(=O)CCl)sc2ccccc21 | 25.1µM* | nt | 1.7% | ? | -99.4* | ?
CS(=O)(=O)NC1c2cccc3cccc(c23)C1Sc1nncn1/N=C/c1ccco1 (configuration not stated) | 50.1µM* | -12.8% | -8.3% | -15.7% | 52.4 | 0.1%
C[C@]12CCC(=O)C=C1CC[C@@H]1[C@H]2[C@@H](O)C[C@@]2(C)[C@H]1CC[C@]2(O)C(=O)CO | nt | nt | 2.8% | nt | nt | nt
